# ELG1 genotox: inducers of genotoxicity in HEK293T ELG1-luciferase cells; actives 1.3% (n = 330,000); Potency, µM (titrated, usually from 46 µM), inactives show at the highest dose activity change, positive = activation, most hits filed as activators; HEK293T ELG1-luciferase reporter, luminescence, 16 h; further: % of control where 0% means no effect; nearly all actives have a fitted effect of over 60% in size
#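 After overnight (16 hr) compound treatment at 37 °C, ELG1-luciferase HEK293T cells were lysed with ONE-Glo; luminescence quantified 30 min later at room temperature.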
# NPC1 prom act: NPC1 promoter activation; Huh7 NPC1 promoter luciferase reporter, 24 h; Potency, µM (top dose mostly 9.22 µM), inactives show at the highest dose activation, hits mostly activators; actives 2.4% (n = 320,000); AID 485313; further: % of control where 0% means no effect; nearly all actives have a fitted effect of over 60% in size
#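 Quantitative HTS used a cell-based reporter: Huh7 cells stably bearing the NPC1 promoter upstream of luciferase were treated with compounds for 24 h, and promoter activation was read as luminescence.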
# SMN2 splice up: increases expression of the SMN2 splice variant. Potency, µM (titrated, usually from 46.1 µM), for the others: top-dose activity change, positive = activation, hits mostly activators. HEK293 SMN2-luciferase splicing reporter, luminescence, 30-36 h. actives 2.8% (n = 210,000); further: % of control where 0% means no effect; nearly all actives have a fitted effect of over 55% in size
#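 qHTS luciferase splicing reporter: luminescence rises when SMN2 exon 7 is included in transfected HEK293 cells. Compound exposure lasted 30-36 h at 37C, with 4.5 mM final sodium butyrate as control, followed by a ONE-Glo read.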
# Rab9 promoter act: activators of Rab9 promoter | actives 2.8% (n = 320,000) | Huh7 Rab9 promoter-luciferase reporter, luminescence, 24 h | Potency, µM (titrated, usually from 9.22 µM), for inactives: top-dose activation, negative = inhibition, hits mostly activators; further: % of control where 0% means no effect; nearly all actives have a fitted effect of over 60% in size
#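 Promoter activation is measured as luciferase luminescence in Huh7 cells stably transfected with a Rab9 promoter–luciferase construct, following 24 h compound exposure at 37 °C and 10 min reagent incubation at ambient temperature.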
# FLuc modulator: inhibits or activates purified firefly luciferase, miR-21 counter-screen. AID 588342. Potency, µM (top dose mostly 57.5 µM), without a hit: at the highest dose activity change, negative = inhibition, most hits filed as inhibitors. P08659. actives 6.9% (n = 360,000). purified FLuc, Km substrates, luminescence inhibition;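 further: plate controls were vehicle for no effect and reference inhibitor for full effect; nearly all actives have a fitted effect of over 55% in size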
# Target sequence (P08659 whole entry, looked up): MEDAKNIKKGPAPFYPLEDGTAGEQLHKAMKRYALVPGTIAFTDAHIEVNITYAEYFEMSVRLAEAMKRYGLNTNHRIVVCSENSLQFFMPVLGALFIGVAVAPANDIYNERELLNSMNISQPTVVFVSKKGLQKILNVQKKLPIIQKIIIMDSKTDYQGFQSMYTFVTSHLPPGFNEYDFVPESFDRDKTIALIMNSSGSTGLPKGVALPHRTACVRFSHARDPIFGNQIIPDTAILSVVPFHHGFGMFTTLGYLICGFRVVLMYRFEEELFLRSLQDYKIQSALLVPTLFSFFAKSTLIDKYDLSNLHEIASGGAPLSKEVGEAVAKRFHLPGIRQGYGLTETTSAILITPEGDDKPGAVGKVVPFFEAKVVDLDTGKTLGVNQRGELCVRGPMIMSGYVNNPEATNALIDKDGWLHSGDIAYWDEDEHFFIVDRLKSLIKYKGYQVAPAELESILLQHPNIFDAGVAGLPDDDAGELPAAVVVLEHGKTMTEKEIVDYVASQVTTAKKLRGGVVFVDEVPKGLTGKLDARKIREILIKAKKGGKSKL
#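 Biochemical qHTS of compounds, final roughly 60 µM downward over six points, against 10 nM purified firefly luciferase using Km concentrations of substrates (10 uM D-luciferin, 10 uM ATP) in Tris acetate pH 7.5 buffer; luminescence output.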
# The depositor's hits bear a star; ? = inconclusive; / = no result given; [ ] = remark or other dose. This is a sample that favours compounds with a hit; in the whole collection about 7.4% have one here. The call rests on the fitted dose curve; in most records, active means well fitted curve in the direction sought with a large enough effect; inconclusive means small, poorly fitted or top-dose-only effect, or another doubt; inactive means no such curve, though single readings can be large; an effect the other way counts as inactive or inconclusive. Potency means the concentration at half of the fitted maximal effect.
SMILES,ELG1 genotox,NPC1 prom act,SMN2 splice up,Rab9 promoter act,FLuc modulator
Cc1ccc(OCc2ccc(-c3nc(C#N)c(NCc4ccccc4Cl)o3)o2)cc1,/,/,/,/,-1%
Cc1cccc(OCCCC(=O)Nc2nccs2)c1C,-2%,-1%,/,-10%,-1%
COc1ccccc1CNC(=O)COCc1cc(-c2cccs2)on1,/,/,/,/,-15%
COc1ccc(-n2nc(C(=O)NCC(=O)N3CCOCC3)c3ccccc3c2=O)c(OC)c1,5%,-2%,/,-3%,24µM*
C/C(=N\NC(=O)c1c(Br)c(C)nn1C)c1cccc(NC(=O)C2CCC2)c1,0%,0%,6%,-1%,19µM*
Cc1c2cnn(CC(=O)NCCc3ccccc3)c(=O)c2c(C)n1Cc1ccccc1Cl,/,/,0%,/,-19%
COc1cccc(C=Nc2ccccc2C(=O)Nc2nccs2)c1OC,?,14%,-6%,17%,6%
CCCOC(=O)Nc1ccc(N2CCCCC2)cc1,/,/,14µM*,/,3µM*
CCOC(=O)c1ccc(N2C(=O)c3[nH]nc(-c4ccccc4)c3C2c2ccc(CC)cc2)cc1 (stereo not drawn),/,/,-78%,/,-2%
CON,/,/,12%,/,/
COc1ccc2c(c1)c1c(c(=O)n(-c3cccc(C)c3)c(=O)n1CC(=O)NCC1CCCO1)n2C (stereo not drawn),/,/,/,/,0%
CCOc1ccc(CNC(=O)CCCn2ccc3cc(S(=O)(=O)N4CCCC4)ccc32)cc1,-12%,-1%,/,-9%,17µM*
O=C(/C=C/c1ccccc1)Nc1nc(-c2ccncc2)cs1,-1%,1%,-75%,-6%,2.7µM*
CCOc1ccc(C(=S)NC2CCCCC2)cc1,14%,3.2µM*,3%,?,12µM*
Cc1cc(C(=O)CSc2nnc(-c3ccc(OC(F)F)cc3)o2)c(C)n1Cc1cccs1,0%,-4%,12%,-3%,0%
COC(=O)c1sc(NC(=O)COc2ccccc2)nc1C,18µM*,?,8%,?,17µM*
Cc1cc(C)c2nc(NC(=O)c3ccco3)sc2c1,0.65µM*,2.8µM*,/,0.56µM*,0.54µM*
COc1ccc(-c2cc(=Nc3ccc(C(=O)O)cc3)c3cc(C)ccc3o2)cc1,?,?,18µM*,?,9.5µM*
O=C(N/N=C/c1cccc(Oc2ccccc2)c1)c1ccncc1,-3%,1%,?,14%,?
CCc1ccc2oc(-c3ccc(NC(C)=O)cc3)nc2c1,3.3µM*,?,/,0.63µM*,1.9µM*
Cc1ccc(CCNC(=O)CCS(=O)(=O)c2cc3c(cc2Cl)NC(=O)CO3)cc1,/,/,/,/,0%
CCCOc1ccc(-c2nc(=S)[nH][nH]2)cc1,?,28%,13µM*,?,?
Cc1cc2c(NCCc3ccccc3)ncnc2s1,?,-7%,/,-7%,12µM*
O=C(N/N=C/c1ccncc1)c1ccccc1,6%,3%,24%,-3%,?
Cc1ccc(C2=NNC(C(O)C(O)C(O)CO)S2)cc1 (stereo not drawn),?,18%,-16%,24%,15µM*
SMILES,ELG1 genotox,NPC1 prom act,SMN2 splice up,Rab9 promoter act,FLuc modulator
Cc1ccc2cccc(NC(=O)c3cccc4c(Br)cccc34)c2n1,/,/,15%,/,-1%
COc1cc(OC)cc(C(=O)Nc2cc(NC(=O)c3ccco3)ccc2OC)c1,-2%,-2%,-26%,14%,?
O=C(Oc1ccc2c3c(c(=O)oc2c1)CCCC3)c1ccco1,1%,-5%,6%,-1%,17µM*
COc1ccc(CC(=O)NNc2ncnc3c2cnn3-c2ccccc2)cc1,4%,-3%,2%,-3%,1%
O=C(Nc1ccc(N2CCOCC2)c(Cl)c1)c1ccccc1F,5.2µM*,3.2µM*,24%,3.5µM*,9.5µM*
N#Cc1cc2c(nc1SCC(=O)Nc1nccs1)CCCCC2,0.12µM*,0.28µM*,1µM*,0.28µM*,0.67µM*
CC(C)(C)C(=O)Nc1ccc(C(=O)COC(=O)C2CC2)cc1,11%,?,/,3.5µM*,7.6µM*
CCCCc1nn2c(=O)cc(COC(=O)c3ccc(NC(=O)c4cccc(OC)c4)cc3)nc2s1,/,/,/,/,-4%
Cc1cc(N2CCOCC2)n2ncc(-c3ccccc3)c2n1,0.18µM*,0.56µM*,2.2µM*,0.71µM*,0.34µM*
CCc1cnc2c(c1SCC(=O)Nc1ccc(OC)c(OC)c1)c(=O)n(C)c(=O)n2C,/,/,/,/,5%
Cc1ccccc1-c1nc2sc(C)c(C)c2c(=O)o1,3%,-2%,/,-1%,7.6µM*
O=C(COc1ccc(F)cc1)Nc1ccc(OCc2cc(=O)n3ccsc3n2)cc1,/,/,-7%,/,-4%
Cc1ccc(OCc2ccc(C(=O)Nc3ccc(S(N)(=O)=O)cc3)o2)cc1,15%,3%,-2%,18%,-16%
COc1cc(/C=C(\C#N)C(=O)NCC2CCCO2)ccc1O (stereo not drawn),5%,-2%,11%,-3%,-4%
CCCN(C(=O)c1ccco1)c1nnc(-c2cccc(C)c2)s1,8%,17%,/,?,17µM*
C/C(=N\NC(=O)c1ccccc1O)C1C(=O)c2ccccc2C1=O,8.2µM*,?,10µM*,28%,13µM*
COC(CNC(=O)c1ccc2nc(-c3ccccc3)c(-c3ccccc3)nc2c1)OC,-4%,-2%,-10%,-3%,-14%
COc1ccc(/C=C2\SC(=S)N(CC(=O)OCC(=O)Nc3ccc(C)cc3Cl)C2=O)cc1,3%,4%,/,22%,12µM*
COc1ccc(C(=O)N2CCC3(CC2)CN(c2ccc(-c4ccccc4)cc2)C3)cc1,/,/,-21%,/,/
O=C(COc1ccc2oc(-c3ccco3)cc(=O)c2c1)N1CCCCC1,-1%,3%,3%,4%,17µM*
CCC(NC(=O)c1ccccc1NC(=O)c1ccc(C)cc1)C(=O)O (stereo not drawn),?,10%,2%,20%,13µM*
CC(C)(C)C(=O)N1CCN(c2nc3ccc(Br)cc3s2)CC1,5%,?,/,?,?
CCC(CC)c1nnc(NC(=O)C23CC4CC(CC(NC(C)=O)(C4)C2)C3)s1,-5%,-2%,/,3%,3%
Cc1cc(C)cc(NC(=S)NCc2cccn2C)c1,-4%,18%,0%,-4%,3%
COc1cccc(-c2cnc(NCc3ccccc3Cl)n2C)c1,/,/,9%,/,?
COc1ccccc1C(=O)NCC(=O)NC(C)CCc1ccccc1 (stereo not drawn),8%,2%,/,-7%,3µM*
O=C(Cc1cn2ccsc2n1)Nc1nc2c(s1)CCCC2,12%,8%,-22%,6%,-16%
O=C(Nc1ccccc1)Nc1ccccc1C(=O)NCc1ccccc1,1%,5%,1%,15%,21µM*

# Screening results deposited in PubChem by National Center for Advancing Translational Sciences (NCATS).
